# According to PubChem BioAssay (NCATS):
# Unmarked numbers belong to inactive results. The call rests on the fitted dose curve; in most records, active means well fitted inhibition curve with a large enough effect; inconclusive means small, poorly fitted or top-dose-only effect; inactive means no such curve, though single readings can be large or run the other way.
# Assay: qHTS assay for measurement of the activity of small molecule inhibitors on Zika virus induced Caspase-3 activity in human astrocytoma cells (AID 1224859)
# Conditions: SNB-19 ZIKV-induced caspase-3/7, luminescence, 6 h; series mostly up to 45.7 µM; activity change, negative = inhibition: at the top concentration
# Description: National Center for Advancing Translational Sciences [NCATS]
# Johns Hopkins University School of Medicine
# Increase in the Caspase-3 activity indicates an activation of apoptosis cell death pathway caused by Zika virus infection in certain types of neuronal cells including human neural progenitor cells (hNPCs), astrocytes, and astrocytoma cell line (SNB-19). This cell-based caspase-3 activity assay measures the increased caspase-3 activity in the astrocytoma cell line (SNB-19) after a 6-hour Zika virus infection with a luminescence readout. A decrease in the luminescence signal in this assay by small molecule treatment indicates an inhibitory effect of that small molecule on the Zika virus induced caspase-3 activity that may correlate with its effect on reduction of Zika virus caused cell death.
# The medium for SNB-19 cells is composed of RPMI 1640 (ATCC, Cat.# 30-2001), 10% fetal bovine serum (FBS) (GE healthcare Life Sciences, Cat.# SH30071.03), and 1% Pen/Strep (Gibco, Cat.# 15140-122). A Caspase-Glo 3/7 assay kit (catalog number G8092; Promega, Madison, WI) was used to detect caspase-3 activity induced by Zika virus infection in human cells. The reagent mixture was reconstituted as described in the protocol from the manufacturer. Polystyrene tissue culture treated and PDL coated white plates were obtained from Greiner Bio-One (Monroe, NC). Cells were seeded in 384- or 1536-well assay plates and cultured at 37 C with 5% CO2 for 16 to 20 hours. The typical cell seeding density in the 1536-well plate assay is 250 cells/well in 3ul medium for SNB-19 cells in tissue culture treated plates. Compounds were added to cells and incubated for one hour before addition of ZIKV solution to cells (2 FFU/cell). After incubation at 37 C with 5% CO2 for 6 hours, the reagent mixture of Caspase-Glo 3/7 assay kit was added to each well, followed by incubation at room temperature for 30 minutes. The luminescence intensity of the assay plates was measured using a ViewLux plate reader (PerkinElmer). Data were normalized by using the cell-containing wells without ZIKV as a negative control (0% induction of caspase 3/7 activity) and wells containing ZIKV infected cells (Caspase-3 activity induced) as a positive control (100% induction of caspase 3 activity). The percentage inhibitions of the increased Caspase-3 activity by small molecule inhibitors were then calculated.
row,SMILES,"activity change, negative = inhibition [%]"
1,CC[n+]1c(/C=C/C=C2/N(C)c3ccccc3C2(C)C)sc2ccccc21,22.2
2,O=S(=O)(c1cccc2c(Cl)cccc12)N1CCCNCC1,7.32
3,NC1(C(=O)O)CCc2cc(C(=O)O)ccc21 (stereo not given),-14.4
4,Nc1ncnc2c1c(-c1ccc(Oc3ccccc3)cc1)cn2C1CCCC1,8.71
5,O=c1[nH]ccc2c(O)cccc12,-6.29
6,O=C(O)C1CCCNC1 (stereo not given),11.7
7,CCc1ccc2c(-c3cccc(Cl)c3)nc(=O)n(CC)c2n1,13.7
8,O=C(O)Cc1c[nH]c2ccc(O)cc12,-9.75
9,Cc1ccc([N+](=O)[O-])cc1S(=O)(=O)N(C)C,-2.11
10,O=[N+]([O-])c1cccc2cn[nH]c12,-1.3
11,CC(C)Cn1c(=O)n(C)c(=O)c2[nH]cnc21,-6.09
12,CC(=O)/C(C)=N/O,-7.84
13,O=C(O)CCC/C=C\C[C@@H]1[C@@H](/C=C/[C@H](O)C2Cc3ccccc3C2)[C@@H](F)C[C@@H]1O,3.05
14,C=CC[C@H](N)C(=O)O,0.326
15,NC(=O)c1cc[n+](CC2=C(C(=O)O)N3C(=O)[C@@H](NC(=O)[C@@H](c4ccccc4)S(=O)(=O)[O-])[C@H]3SC2)cc1,9.02
16,CCC(=O)N1CCN(C(=O)c2ccccc2)CC1,2.95
17,O=C(O)C1=CCCN(CCON=C(c2ccccc2)c2ccccc2)C1,2.2
18,CCCCCC[C@@H]([C@@H](C)O)n1cnc2c(N)ncnc21,-6.53
19,CC(C)C[C@H](NC(=O)[C@H](O)[C@H](N)Cc1ccccc1)C(=O)O,0.984
20,Cc1nc2c(OCc3ccccc3)cccn2c1CC#N,-6.27

row,SMILES,"activity change, negative = inhibition [%]"
1,CC(C)NC[C@H](O)COc1cccc2ccccc12,-2.13
2,COc1ccc(NC(=O)c2ccc(-c3ccc(-c4noc(C)n4)cc3C)cc2)cc1N1CCN(C)CC1,-12.3
3,COc1cc(CNC(=O)CCCCCCC(C)C)ccc1O,-15.5
4,Cc1ccc2c(c1)C(N1CCN(C)CC1)=Nc1cccnc1N2,11.8
5,CC(=O)O[C@H]1CC2(C)[C@@H](C[C@@H](O)[C@H]3[C@@]4(C)CC[C@@H](O)[C@@H](C)[C@@H]4CC[C@@]32C)C1=C(CCC=C(C)C)C(=O)O (stereo not given in full),-3.52
6,CSc1nc(N)c2ncn([C@@H]3O[C@H](COP(=O)(O)OP(=O)(O)O)C(O)[C@H]3O)c2n1 (stereo not given in full),-4.8
7,Cc1cc(Cn2cnc3c2C[C@@H](C(=O)O)N(C(=O)C(c2ccccc2)c2ccccc2)C3)ccc1N,-15.3
8,CC1=C(C(=O)O)N2C(=O)[C@@H](NC(=O)C(N)C3=CCC=CC3)[C@H]2SC1 (stereo not given in full),-14.8
9,O=C(O)C1=CC(=C(c2ccc(O)c(C(=O)O)c2)c2ccc(O)c(C(=O)O)c2)C=CC1=O,-3.63
10,OCC1NCC(O)C(O)C1O (stereo not given),-10.9
11,CC1CNCCN1S(=O)(=O)c1cccc2cnccc12 (stereo not given),18.6
12,N#C/C(=C\c1ccc(O)c(O)c1)C(=O)NCCc1ccccc1,11.5
13,S=C(S)N1CCCC1,34.9
14,O=c1[nH]c(=S)[nH]c(-c2ccccc2)c1Cc1c(O)ccc2ccccc12,0.172
15,CN(C)C(=O)/N=N/C(=O)N(C)C,0.47
16,COc1cc(CC(=O)O)ccc1O,-1.84
17,CC(C)C[C@H](NC(=O)C1OC1C(=O)O)C(=O)NCCCCN=C(N)N (stereo not given in full),13.7
18,CCn1c(=O)[nH]c2cc(Cl)c(Cl)cc21,-5.6
19,CC(=O)C(C)=O,-12.4
20,c1ccc(C(NCCNC(c2ccccc2)c2ccccc2)c2ccccc2)cc1,-9.53
